IL-1B inflam inh = inhibitors of inflammasome signaling (IL-1 beta secretion); activity change, % at 57.5 µM; 360,000 tested, 4.7% active; THP-1 LPS/ATP IL-1B secretion, AlphaLISA, 16 h; active compounds read low; AID 743279; in the data active means activity change below about -50%; inconclusive means mostly about -30% to -49%
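THP-1 cells pretreated 1 hr with compounds (up to 57.5 uM final), then stimulated with LPS (250 ng/mL final) plus ATP (1.25 mM final); secreted IL-1B measured by AlphaLISA after 16 hr, decreased signal indicating inhibition.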
LDHA inh = LDHA (human) enzyme inhibition; P00338; purified LDHA, NADH/diaphorase-resazurin fluorescence; active compounds read low; activity change, % (values are at about 110 or 230 µM); 480,000 tested, 0.15% active; in the data active means activity change below about -30%; inconclusive means mostly about -25% to -30%;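 further: plate controls were DMSO wells for no effect and wells without enzyme for full effect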
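Human LDH5 (2 nM) was incubated with 0.06 mM NADH and 0.2 mM pyruvate for 5 min at room temperature in Tris pH 7.4. Remaining NADH was coupled through diaphorase/resazurin, and resorufin fluorescence was read at 0 and 20 min.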
VP16 counter = counter-screen for ROR gamma inhibitors: Gal4-VP16 reporter; Potency, µM (series often up to 53.6 µM), inactives show top-dose activity, negative = inhibition, usual class: inhibitors; Drosophila S2 Gal4-VP16 UAS-luciferase, luminescence, 20 h; 310,000 tested, 3.5% active;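 further: Gal4-VP16 expression switched on by copper sulfate through the metallothionein promoter; potency means the concentration at half of the fitted maximal effect; nearly all actives have a fitted effect of over 50% in size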
DT40 TDP1 no CPT = qHTS for Inhibitors of human tyrosyl-DNA phosphodiesterase 1 (TDP1): qHTS in cells in absence of CPT | 420,000 tested, 15% active | DT40 Tdp1-/- hTDP1 cells, no CPT, ATP luminescence, 48 h | Potency, µM (titrated, usually from 46.2 µM), for the others: at the top dose activity change, negative = growth inhibition, most hits filed as inhibitors; further: potency means the concentration at half of the fitted maximal effect; nearly all actives have a fitted effect of over 55% in size
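Growth of hTDP1-complemented DT40 Tdp1-knockout cells is measured by ATP luminescence after at least 48 hr compound exposure at 37 °C, with DMSO substituting for the 20 nM CPT used in the parallel screen.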
RORg inh = blocks mouse ROR gamma transcriptional activity. 310,000 tested, 5.4% active. Potency, µM (doses to about 53.6 µM), without a hit: top-dose activity change, negative = inhibition, usual class: inhibitors. Drosophila S2 Gal4-RORgamma UAS-luciferase reporter, 20 h; further: potency means the concentration at half of the fitted maximal effect; nearly all actives have a fitted effect of over 60% in size
Target sequence (P51450 whole entry, looked up, the tested form may be a part): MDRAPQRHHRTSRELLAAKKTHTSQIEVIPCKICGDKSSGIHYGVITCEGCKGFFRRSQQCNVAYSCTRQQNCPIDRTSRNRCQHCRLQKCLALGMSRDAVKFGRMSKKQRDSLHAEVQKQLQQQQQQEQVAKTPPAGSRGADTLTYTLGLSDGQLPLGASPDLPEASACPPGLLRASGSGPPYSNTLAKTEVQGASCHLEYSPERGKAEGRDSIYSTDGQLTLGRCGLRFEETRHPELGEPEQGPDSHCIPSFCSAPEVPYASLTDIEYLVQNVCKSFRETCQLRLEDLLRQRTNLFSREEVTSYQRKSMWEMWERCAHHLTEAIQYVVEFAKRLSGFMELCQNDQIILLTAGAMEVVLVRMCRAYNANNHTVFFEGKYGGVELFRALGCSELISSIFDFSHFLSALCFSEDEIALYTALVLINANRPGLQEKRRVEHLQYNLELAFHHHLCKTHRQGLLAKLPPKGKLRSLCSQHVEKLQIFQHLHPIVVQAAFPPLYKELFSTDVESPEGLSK
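A Gal4/UAS one-hybrid system in insect cells: metallothionein-promoter Gal4–ROR gamma fusion plus Photinus luciferase reporter. Copper sulfate 700 uM final, 20 hr ambient incubation, luminescent detection after 10 min with reagent.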
TDP1 cell CPT = DT40-hTDP1 cell growth loss with CPT. chicken DT40 Tdp1-/-;hTDP1 cells + 20 nM CPT, ATP luminescence, 48 h. Potency, µM (titrated, usually from 46.2 µM), inactives show at the top dose activity change, negative = growth inhibition, hits mostly inhibitors. 420,000 tested, 12% active. AID 686979; further: potency means the concentration at half of the fitted maximal effect; nearly all actives have a fitted effect of over 55% in size
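Chicken DT40 Tdp1-/- cells complemented with human TDP1, 400 cells/well, exposed to compounds plus 20 nM camptothecin for at least 48 h at 37 C; viability read as ATP content by CellTiter-Glo luminescence.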
Numbers without * were called inactive; i = inactive; ? = inconclusive; . = no result given; [ ] = remark or other dose. A selection: hits, their analogues and other compounds. The true share with any hit is near 18%. Unless noted, the call rests on the fitted dose curve; in most records, active means well fitted curve in the direction sought with a large enough effect; inconclusive means small, poorly fitted or top-dose-only effect, or another doubt; inactive means no such curve, though single readings can be large; an effect the other way counts as inactive or inconclusive. Unless noted, on the % scale 0 is the no-effect control and ±100 the full control effect.

SMILES	IL-1B inflam inh	LDHA inh	VP16 counter	DT40 TDP1 no CPT	RORg inh	TDP1 cell CPT
COc1ccc(-c2cnc(N)n2C)cc1	-18.1	1.0	0.4%	?	-27.7%	-14.3%
CC(C)C[C@@H](NC(=O)[C@H](Cc1ccccc1)NC(=O)c1cnccn1)B(O)O	.	.	?	.	0.0079µM*	.
O=Nc1ccc(/C=C/c2ccnc3ccccc23)cc1	.	.	.	8.91µM*	.	15.8µM*
Cc1nnc(NC(=O)CSc2nnc(-c3ccco3)o2)s1	2.6	-4.3	5.01µM*	16.6%	1.58µM*	-2.3%
Cc1cc(C)c(C#N)c(Sc2nc(C)c([N+](=O)[O-])c(C)c2C#N)n1	?	-3.3	.	5.8µM*	.	3.66µM*
COc1ccc(CNC(=O)Nc2ccc3c(c2)c(=O)n(C)n3Cc2cc(C)cc(C)c2)cc1	12.4	-1.8	.	?	.	20.6µM*
CCOc1ccc(NC(=O)c2c(NC(=O)CN3CCCC3)sc3c2CCC3)cc1	6.8	-15.9	4.47µM*	11.6µM*	4.47µM*	?
Cc1cnc2c(S(=O)(=O)N3CCN(CC(F)(F)F)CC3)cccc2c1	.	2.7	.	.	.	.
CCOc1ccc(NC(=O)c2ccc3c(=O)n4nc(Nc5ccccc5C)sc4nc3c2)cc1	.	4.9	.	6.51µM*	.	?
O=C(Nc1nc2cc3c(cc2s1)OCCO3)c1cccc(N2C(=O)CCC2=O)c1	-22.1	-1.8	?	?	-38.2%	-3.0%
Cc1ccc(C(=O)Nc2cccc(C(F)(F)F)c2)cc1Nc1ncnc2nc[nH]c12	-19.4	-10.5	1.4%	20.6µM*	15.2%	25.9µM*
COc1ccc(NC(=O)[C@H]2C[C@H](CCSC)N[C@]23C(=O)Nc2ccc(F)cc23)cc1	.	35.2	.	.	.	.
COc1cc([N+](=O)[O-])cc(/C=N/NC(=O)c2cncc(Br)c2)c1O	73.8	1.7	?	18.4µM*	2.82µM*	4.61µM*
Cc1ccccc1NC(=O)C(C)Sc1ncnc2ccccc12 (stereo not given)	.	2.9	.	.	.	.
C=CCN(C(=O)Nc1ccc(F)cc1)C1CC(=O)N(c2ccc(OC)cc2)C1=O (stereo not given)	5.2	-1.5	-7.6%	-12.4%	6.5%	-1.9%
O=C(Nc1ccc(-c2nc3ccccc3o2)c(O)c1)c1ccccc1I	.	0.1	.	.	.	.
COc1ccccc1N(O)C1CC(=O)N(c2ccc(Br)cc2)C1=O (stereo not given)	-0.8	55.5	2.2%	?	-35.0%	18.4µM*
COC(=O)c1ccc(NC(=O)COc2ccc([N+](=O)[O-])cc2)cc1	5.2	-5.2	10µM*	-8.5%	-43.8%	0.2%
C#CCOCCOCCOCCNc1nc(N2CCN(C(=O)CCCCCCCCCCNC(=O)[C@H](CCCCN)n3cc(C)nn3)CC2)nc(N2CCN(C(=O)CCCCCCCCCCNC(=O)[C@@H]([C@H](C)O)n3cc(C)nn3)CC2)n1	-60.0*	-2.2	.	?	.	?
COc1ccc(N2C(=O)[C@@H]3C[C@H]2CN3Cc2cccn2-c2ccc(Cl)cn2)c(C)c1	.	.	.	?	.	-0.8%[9.04 µM]
Cc1ccc(CN(C(=O)c2cc3ccccc3[nH]2)C(C)C)o1	.	10.4	.	.	.	.
COc1ccc(-n2ncc3c2CC(C)(C)CC3NC(=O)c2c(C)cc(=O)oc2C)cc1 (stereo not given)	-2.2	-1.1	-8.8%	?	0.8%	25.9µM*
CCCSc1nc2c(c(=O)[nH]1)C(c1ccc(C)o1)C1=C(CCCC1=O)N2 (stereo not given)	.	0.1	.	.	.	.
CCCCCCC(=O)Nc1nc(C)c(-c2csc(Nc3ccc(Cl)cc3)n2)s1	7.4	-0.8	-4.4%	4.61µM*	-29.1%	2.31µM*
CCS(=O)(=O)N1CCC(C(=O)Nc2ccc(Oc3ccccc3OC)cc2)CC1	.	-3.4	.	.	.	.
SMILES	IL-1B inflam inh	LDHA inh	VP16 counter	DT40 TDP1 no CPT	RORg inh	TDP1 cell CPT
CC1C(=O)N(Cc2cn(CC3CCCCC3)nn2)CCS(=O)(=O)N1Cc1ccc(-c2ccc(F)nc2)cc1 (stereo not given)	2.2	-3.6	.	-24.0%	.	?
CC(C)COc1ccc(CN=C(N)N=C(N)N)cc1Cl	?	-1.8	3.9%	4.11µM*	?	6.51µM*
NC(=O)c1ccccc1NC(=O)CN1CCN(Cc2ccc(Cl)cc2Cl)CC1	i	-9.1	-24.6%	23.1µM*	?	?
Cc1ccc(/C=C/C(=O)N2CC(C)CC(C)C2)o1 (stereo not given)	?	0.9	-9.7%	3.26µM*	21.1%	1.46µM*
COc1cc(NS(=O)(=O)c2ccc3[nH]c4c(c3c2)CCCC4)cc(OC)c1OC	.	14.0	.	0.581µM*	.	0.92µM*
CC(C)COP(=O)(OCC(C)C)C(O)c1ccc(F)cc1 (stereo not given)	1.8	-0.7	-0.7%	-18.4%	-19.1%	-15.4%
COc1ccc(NC(=O)Nc2ccccc2F)cc1	-26.1	-0.1	0.1%	7.94µM*	?	8.2µM*
N#Cc1cc(-c2ccccc2)nc(NN)n1	-12.2	-2.9	-18.7%	?	?	?
CCOc1ccc(C(=O)/C=C/c2ccccc2)cc1	.	-3.1	.	.	.	.
O=C(c1ccccc1)N(CCO)Cc1cc2cc3c(cc2[nH]c1=O)OCCO3	31.6	-2.2	-8.7%	-26.9%	-9.1%	-2.3%
Cc1c2cnn(CC(=O)NCc3ccccc3)c(=O)c2c(C)n1Cc1ccccc1	.	-2.5	.	.	.	.
Cc1ccc(-n2nc3c(=O)n(CC(=O)NC(C)CCc4ccccc4)nc(C)c3c2C)cc1 (stereo not given)	19.1	-6.5	-7.7%	23.1µM*	3.3%	?
COc1cc(/C=C(/C#N)c2ccc(C(F)(F)F)cn2)cc(OC)c1	.	-3.1	.	.	.	.
O=C(Nc1ccccc1)N(CCN1CCOCC1)Cc1cccc(Cl)c1	-14.2	-8.0	10.8%	-0.9%	42.7%	4.8%
CCn1c(=S)[nH]c2c(c1=O)C(C)(C)Cc1ccccc1-2	62.1	-4.0	3.55µM*	-24.3%	1µM*	6.8%
Cc1nc2ccccc2nc1CS(=O)(=O)C(C)C(=O)NCC(C)C (stereo not given)	.	6.2	.	.	.	.
Brc1cccc(CNCc2cccnc2-n2cccn2)c1	.	0.2	.	.	.	.
COc1cc(OC)c(C(=O)Oc2ccc(C#N)cc2OC)cc1OC	.	2.7	.	.	.	.
